Measurements as given in PubChem BioAssay (EPA / NIEHS).
Records with an inconclusive call do not appear. Activity calls are given as the source filed them. How the source made its calls: active means hit-call score of the fitted dose curve at least 0.9, where 1 is the maximum; inconclusive means response in the unintended direction; inactive means score below 0.9.

System: not listed separately
Experiment: Tanguay_ZF_120hpf_ActivityScore_legacy: (Legacy) Oregon State University Tanguay Lab 120 Hour Post-fertilization zebrafish Assay Score for Activity (AID 2283742);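 on AC50: static exposure from 6 hpf until 120 hpf at 28 °C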
How it was run: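 Tropical 5D wild-type zebrafish embryos, dechorionated with pronase at 4 hpf, were exposed singly from 6 hpf to 120 hpf statically at 28C in 0.64% DMSO. Malformations and mortality were scored as binary by brightfield, with the activity score combining 18 morphology components.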

| Structure (SMILES) | outcome | AC50 |
| --- | --- | --- |
| CC12CC1(C)C(=O)N(c1cc(Cl)cc(Cl)c1)C2=O (stereo unspecified) | inactive |  |
| CCOP(=S)(OCC)Oc1nc(Cl)c(Cl)cc1Cl | inactive |  |
| Cc1ccccc1N | inactive |  |
| CCOP(=S)(OCC)SCSP(=S)(OCC)OCC | inactive |  |
| CC(C)(C)CC(C)(C)c1ccc(O)cc1 | inactive |  |
| Oc1cccc2cccnc12 |  | 39.6 µM (active) |
| CCCCCCCCc1ccc(O)cc1 | inactive |  |
| CCC(C)(C)c1ccc(O)c(C(C)(C)CC)c1 | inactive |  |

Target: Luciferin 4-monooxygenase (Photinus pyralis) (UniProt P08659)
Sequence (P08659 whole entry, looked up): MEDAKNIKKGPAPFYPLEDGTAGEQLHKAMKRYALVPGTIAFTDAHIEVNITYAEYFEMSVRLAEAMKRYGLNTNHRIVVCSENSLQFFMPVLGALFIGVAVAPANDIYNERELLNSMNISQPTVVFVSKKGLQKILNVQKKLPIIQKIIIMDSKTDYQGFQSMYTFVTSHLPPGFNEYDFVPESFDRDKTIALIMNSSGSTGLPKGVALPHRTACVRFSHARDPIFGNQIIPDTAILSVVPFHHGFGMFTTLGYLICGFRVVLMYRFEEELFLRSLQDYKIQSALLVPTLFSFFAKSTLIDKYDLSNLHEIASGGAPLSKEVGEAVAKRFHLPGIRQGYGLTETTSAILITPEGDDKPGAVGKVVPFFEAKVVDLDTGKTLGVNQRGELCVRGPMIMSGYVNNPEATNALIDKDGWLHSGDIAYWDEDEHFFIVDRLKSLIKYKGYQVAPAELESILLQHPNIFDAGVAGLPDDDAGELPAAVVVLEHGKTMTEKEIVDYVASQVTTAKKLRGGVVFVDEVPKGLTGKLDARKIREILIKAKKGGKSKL
Experiment: CCTE_Simmons_QuantiLum_inhib_2: CCTE's Firefly Luciferase Inhibition Assay, Simmons Lab (AID 2283767);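 on AC50: potency for inhibitors that lower luciferase luminescence relative to DMSO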
How it was run: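 Luminescence loss relative to DMSO vehicle defines inhibition; detection reagent containing 150 uM D-luciferin and 147 uM dATP (final, pH 7.8) is injected immediately before each read. Enzyme is preincubated with an 8-point titration (5 nM–87.5 uM final) for 30 min at 37C.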

| Structure (SMILES) | AC50 | outcome |
| --- | --- | --- |
| CCOC(=O)Nc1cccc(OC(=O)Nc2ccccc2)c1 | 29.1 µM (active) |  |
| CC1(C)Cc2cccc(O)c2O1 |  | inactive |
| CC(C)(c1ccc(OCC2CO2)cc1)c1ccc(OCC2CO2)cc1 (stereo unspecified) |  | inactive |
| C[C@H]1CCCC(=O)CCC/C=C/c2cc(O)cc(O)c2C(=O)O1 |  | inactive |
| OCc1ccco1 |  | inactive |
| Cc1ccc(N)cc1Cl |  | inactive |
| CC1(C)CCC(Cc2ccc(Cl)cc2)C1(O)Cn1cncn1 (stereo unspecified) |  | inactive |
| Clc1ccc(COC(Cn2ccnc2)c2ccc(Cl)cc2Cl)cc1 (stereo unspecified) |  | inactive |
| COP(=O)(OC)O/C(=C\Cl)c1cc(Cl)c(Cl)cc1Cl |  | inactive |
| CC12CC1(C)C(=O)N(c1cc(Cl)cc(Cl)c1)C2=O (stereo unspecified) |  | inactive |
| CC(C)c1cccc(C(C)C)c1O |  | inactive |
| CCOP(=S)(OCC)Oc1nc(Cl)c(Cl)cc1Cl |  | inactive |
| Cc1ccc2ccccc2c1C |  | inactive |
| CCC1(c2ccc(N)cc2)CCC(=O)NC1=O (stereo unspecified) |  | inactive |
| CCCCCCCCSC(=O)Oc1cc(Cl)nnc1-c1ccccc1 | 81.7 µM (active) |  |
| Cc1ccccc1N |  | inactive |
| CCOP(=S)(OCC)SCSP(=S)(OCC)OCC |  | inactive |
| COP(=S)(OC)Oc1ccc(Sc2ccc(OP(=S)(OC)OC)cc2)cc1 | 53.8 µM (active) |  |
| CC(C)(C)CC(C)(C)c1ccc(O)cc1 |  | inactive |
| Oc1cccc2cccnc12 |  | inactive |
| CCCCCCCCc1ccc(O)cc1 |  | inactive |
| CCC(C)(C)c1ccc(O)c(C(C)(C)CC)c1 |  | inactive |
| NNC(=S)NN |  | inactive |
